# ± gives the standard deviation.
# T1: HaloTag-ATRX ADD domain (163-292)
# T1 chain: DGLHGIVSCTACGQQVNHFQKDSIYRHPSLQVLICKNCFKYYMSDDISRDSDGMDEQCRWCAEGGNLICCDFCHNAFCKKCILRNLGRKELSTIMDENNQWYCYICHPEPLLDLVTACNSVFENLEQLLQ
# Key:
# Experiment in all cases: peptide microarray binding signal (635 nm), min-max normalized on array (fraction of array maximum); higher = stronger binding
# [1] = target: T1, HaloTag-ATRX ADD domain (163-292)
# Description: (§1)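 Histone 13-mer peptides were synthesized as cellulose conjugates with a C-terminal 20-atom PEG linker and printed in triplicate on nitrocellulose. The sequence given is the unmodified backbone; PTMs (Kme1/2/3, Kac, Sph/Tph, Rme/Rme2a/Rme2s, Rcit) are listed in the label and the 'peptide modifications' condition. Slides were probed at 4 °C for 1 h with biotin-labelled (HQ)5-HaloTag reader fusions (ATRX-ADD, ING2-PHD) then streptavidin-Alexa647, or with rabbit histone antibodies then anti-rabbit Alexa647. The mean 635 nm signal of the triplicate spots was scaled 0-1 between the lowest and highest values on each array.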
# [2] = target: HaloTag-ING2 PHD (mouse Ing2 200-280)
# Description: as §1
# [3] = target: anti-H3K4me3 antibody ab8580
# Description: as §1
# [4] = target: anti-H3K9me3 antibody ab8898
# Description: as §1
# [5] = peptide region: H2B 1-13, peptide modifications: H2BK5ac H2BS6ph, binder concentration: 1:2,000 dilution
# [6] = peptide region: H2B 1-13, peptide modifications: H2BK5ac H2BS6ph, binder concentration: 1:10,000 dilution
# [7] = peptide region: H2B 1-13, peptide modifications: H2BK11ac, binder concentration: 1:2,000 dilution
# [8] = peptide region: H2B 1-13, peptide modifications: H2BK11ac, binder concentration: 1:10,000 dilution
# [9] = peptide region: H2B 1-13, peptide modifications: H2BK5ac H2BK11ac, binder concentration: 1:2,000 dilution
# [10] = peptide region: H2B 1-13, peptide modifications: H2BK5ac H2BK11ac, binder concentration: 1:10,000 dilution
# [11] = peptide region: H2B 1-13, binder concentration: 1:2,000 dilution
# [12] = peptide region: H2B 1-13, binder concentration: 1:10,000 dilution
# [13] = peptide region: H2B 7-19, peptide modifications: H2BK11ac H2BK12ac H2BS14ph H2BK15ac H2BK16ac, binder concentration: 1:2,000 dilution
# [14] = peptide region: H2B 7-19, peptide modifications: H2BK11ac H2BK12ac H2BS14ph H2BK15ac H2BK16ac, binder concentration: 1:10,000 dilution
binder,measurement,setting,value
PEPAKSAPAPKKG [H2B 1-13 P E P A Kac Sph A P A P K K G],peptide microarray binding signal,"[1]; peptide region: H2B 1-13, peptide modifications: H2BK5ac H2BS6ph, binder concentration: 50 nM",0.00433 ± 0.00028
same,peptide microarray binding signal,"[1]; peptide region: H2B 1-13, peptide modifications: H2BK5ac H2BS6ph, binder concentration: 500 nM",0.00467 ± 0.0018
same,peptide microarray binding signal,"[2]; peptide region: H2B 1-13, peptide modifications: H2BK5ac H2BS6ph, binder concentration: 10 nM",0.00442 ± 0.0003
same,peptide microarray binding signal,"[2]; peptide region: H2B 1-13, peptide modifications: H2BK5ac H2BS6ph, binder concentration: 100 nM",0.00872 ± 0.0029
same,peptide microarray binding signal,[3]; [5],0.00217 ± 0.0016
same,peptide microarray binding signal,[3]; [6],0.000628 ± 1.3e-05
same,peptide microarray binding signal,[4]; [5],0.000332 ± 2.6e-05
same,peptide microarray binding signal,[4]; [6],0.000865 ± 2.4e-05
PEPAKSAPAPKKG [H2B 1-13 P E P A K S A P A P Kac K G],peptide microarray binding signal,"[1]; peptide region: H2B 1-13, peptide modifications: H2BK11ac, binder concentration: 50 nM",0.00254 ± 0.00043
same,peptide microarray binding signal,"[1]; peptide region: H2B 1-13, peptide modifications: H2BK11ac, binder concentration: 500 nM",0.001762 ± 1.6e-05
same,peptide microarray binding signal,"[2]; peptide region: H2B 1-13, peptide modifications: H2BK11ac, binder concentration: 10 nM",0.0156 ± 0.012
same,peptide microarray binding signal,"[2]; peptide region: H2B 1-13, peptide modifications: H2BK11ac, binder concentration: 100 nM",0.00113
same,peptide microarray binding signal,[3]; [7],0.000774 ± 9.3e-05
same,peptide microarray binding signal,[3]; [8],0.000342 ± 3.8e-06
same,peptide microarray binding signal,[4]; [7],0.000302 ± 1.1e-05
same,peptide microarray binding signal,[4]; [8],0.000404 ± 4.4e-06
PEPAKSAPAPKKG [H2B 1-13 P E P A Kac S A P A P Kac K G],peptide microarray binding signal,"[1]; peptide region: H2B 1-13, peptide modifications: H2BK5ac H2BK11ac, binder concentration: 50 nM",0.00439 ± 0.00015
same,peptide microarray binding signal,"[1]; peptide region: H2B 1-13, peptide modifications: H2BK5ac H2BK11ac, binder concentration: 500 nM",0.00957 ± 0.00041
same,peptide microarray binding signal,"[2]; peptide region: H2B 1-13, peptide modifications: H2BK5ac H2BK11ac, binder concentration: 10 nM",0.00853 ± 0.00038
same,peptide microarray binding signal,"[2]; peptide region: H2B 1-13, peptide modifications: H2BK5ac H2BK11ac, binder concentration: 100 nM",0.0114 ± 0.0021
same,peptide microarray binding signal,[3]; [9],0.00251 ± 0.0019
same,peptide microarray binding signal,[3]; [10],0.00108 ± 3.8e-05
same,peptide microarray binding signal,[4]; [9],0.00198 ± 0.00033
same,peptide microarray binding signal,[4]; [10],0.00225 ± 0.0002
PEPAKSAPAPKKG [H2B 1-13 P E P A K S A P A P K K G],peptide microarray binding signal,"[1]; peptide region: H2B 1-13, binder concentration: 50 nM",0.00715 ± 0.00022
same,peptide microarray binding signal,"[1]; peptide region: H2B 1-13, binder concentration: 500 nM",0.00119 ± 0.0002
same,peptide microarray binding signal,"[2]; peptide region: H2B 1-13, binder concentration: 10 nM",0.00197 ± 0.00013
same,peptide microarray binding signal,"[2]; peptide region: H2B 1-13, binder concentration: 100 nM",0.00149 ± 7.7e-05
same,peptide microarray binding signal,[3]; [11],9.44e-05 ± 1e-06
same,peptide microarray binding signal,[3]; [12],0.000342 ± 7.5e-06
same,peptide microarray binding signal,[4]; [11],0.000257 ± 2.6e-05
same,peptide microarray binding signal,[4]; [12],0.000807 ± 2.9e-05
APAPKKGSKKAVT [H2B 7-19 A P A P Kac Kac G Sph Kac Kac A V T],peptide microarray binding signal,"[1]; peptide region: H2B 7-19, peptide modifications: H2BK11ac H2BK12ac H2BS14ph H2BK15ac H2BK16ac, binder concentration: 50 nM",0.00254 ± 2.9e-05
same,peptide microarray binding signal,"[1]; peptide region: H2B 7-19, peptide modifications: H2BK11ac H2BK12ac H2BS14ph H2BK15ac H2BK16ac, binder concentration: 500 nM",0.00495 ± 8.6e-05
same,peptide microarray binding signal,"[2]; peptide region: H2B 7-19, peptide modifications: H2BK11ac H2BK12ac H2BS14ph H2BK15ac H2BK16ac, binder concentration: 10 nM",0.00639 ± 0.00065
same,peptide microarray binding signal,"[2]; peptide region: H2B 7-19, peptide modifications: H2BK11ac H2BK12ac H2BS14ph H2BK15ac H2BK16ac, binder concentration: 100 nM",0.00163 ± 1.7e-05
same,peptide microarray binding signal,[3]; [13],0.00523 ± 0.00045
same,peptide microarray binding signal,[3]; [14],0.00126 ± 2.2e-05
same,peptide microarray binding signal,[4]; [13],0.000891 ± 6e-05
same,peptide microarray binding signal,[4]; [14],0.00098 ± 1.7e-05

# From the supplement of paper PMC4022240
